High-throughput results deposited in PubChem BioAssay by several laboratories.
Rows were chosen to be rich in hits. Some 2.6% of all compounds tested hit in one or more screens of this group.
eIF4H inh – inhibitors of RNA binding by human eIF4H. inhibition, % at 35 µM. 290,000 compounds, 0.94% hits. Q15056. AID 2012. eIF4H fluorescence polarization binding assay;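 note: calls also rest on retests at 20 µM and on dose response follow-up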
AI-2 QS modul – Vibrio harveyi AI-2 quorum sensing modulation; Vibrio harveyi JMH597 AI-2 luminescence/OD600 ratio, 9 h; stronger effect = lower value; strain lacks LuxN and CqsS sensors; 0 = neutral-control median; activity change, % at 7.5 µM; 300,000 compounds, 0.4% hits; AID 2094; in the data active = activity change below about -75%, passing the limit was not always enough;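 note: luminescence divided by OD600 gain over 9 h not by final OD600 alone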
PABP polyA inh – blocks human PABP binding to poly(A) RNA; P11940; fluorescence polarization; calls only at 35 µM; 290,000 compounds, 1% hits;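 note: calls also rest on retests at 20 µM and on dose response follow-up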
Target sequence (P11940 whole entry, looked up): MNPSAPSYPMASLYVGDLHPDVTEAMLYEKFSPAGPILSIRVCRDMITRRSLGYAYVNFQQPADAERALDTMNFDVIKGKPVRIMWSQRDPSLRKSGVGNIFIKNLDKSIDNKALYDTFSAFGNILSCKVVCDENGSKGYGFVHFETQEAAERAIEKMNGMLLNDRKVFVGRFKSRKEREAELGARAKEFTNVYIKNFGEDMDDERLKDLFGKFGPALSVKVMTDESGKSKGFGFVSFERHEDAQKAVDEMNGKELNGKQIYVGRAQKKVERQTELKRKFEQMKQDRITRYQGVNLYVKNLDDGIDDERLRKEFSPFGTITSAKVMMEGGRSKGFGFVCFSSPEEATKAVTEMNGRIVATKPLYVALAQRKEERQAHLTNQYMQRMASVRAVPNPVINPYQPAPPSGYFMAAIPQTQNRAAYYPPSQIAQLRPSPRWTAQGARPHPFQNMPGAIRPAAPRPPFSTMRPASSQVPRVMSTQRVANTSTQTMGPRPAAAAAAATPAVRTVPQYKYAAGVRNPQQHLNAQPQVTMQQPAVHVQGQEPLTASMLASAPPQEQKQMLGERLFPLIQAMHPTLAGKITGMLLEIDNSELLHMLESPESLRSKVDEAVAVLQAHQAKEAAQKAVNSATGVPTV
PHOSPHO1 block – blocks human PHOSPHO1 phosphatase activity. AID 1565. Q8TCT1. inhibition, % at 13.3 µM. recombinant PHOSPHO1, absorbance phosphatase assay. 290,000 compounds, 1.1% hits; in the data active = inhibition above about 60%
ABCB6 inh 2 – human ABCB6 transporter inhibition. K562-ABCB6 porphyrin accumulation, flow cytometry, 1 h; stronger effect = lower value. 360,000 compounds, 0.19% hits. Q9NP58. fluorescence ratio to DMSO, % at 10 µM;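 active = fluorescence ratio to DMSO below 75%, the collection mean minus 3 SD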;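 note: signal is porphyrin accumulated inside mitochondria; 100% equals median channel fluorescence of DMSO control wells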
MLLE-PAM2 inh – blocks PAM2 peptide binding to the PABP1 MLLE domain; inhibition, % at 20 µM; GST-MLLE / FITC-PAM2 fluorescence polarization; P11940; 360,000 compounds, 0.36% hits; AID 588489; in the data active = inhibition above about 35%, passing the limit was not always enough;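 note: plate controls were DMSO wells with GST-MLLE for no effect and wells lacking GST-MLLE protein for full effect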
* hit, by the source's call; i = inactive; u = inconclusive; x = not tested or not shown; + = active, no number. Unless noted, the rule behind the calls is not given here.

SMILES	eIF4H inh	AI-2 QS modul	PABP polyA inh	PHOSPHO1 block	ABCB6 inh 2	MLLE-PAM2 inh
CNC(=S)NNC(=O)c1cccn(Cc2cccc(C(F)(F)F)c2)c1=O	-0.8	6.4	i	-144.0	102.0	-38.6
Oc1ccccc1C=Nc1cccc2ccccc12	12.3	4.7	i	13.9	101.0	-5.5
CCCCNS(=O)(=O)c1ccc2nc(SCC(=O)c3ccc(C#N)cc3)[nH]c2c1	-14.2	-0.3	i	99.0*	105.0	-48.4
CCCCC1=CC2=CC(=O)C(C)(OC(=O)CC)C(=O)C2=CN1CCCCO (centres undefined)	61.9	21.9	i	39.7	97.0	44.6*
CC(C)C(=O)N1CCCC1(C)C(=O)Nc1ccccc1 (centres undefined)	x	x	x	x	107.0	10.9
O=C(NCc1ccc2c(c1)OCO2)C1CC(=O)N(C2CCCCCCC2)C1 (centres undefined)	12.1	5.1	i	48.5	99.0	-1.9
COc1ccccc1-c1nn2c(-c3ccco3)nnc2s1	59.4*	5.4	i	8.9	100.0	3.3
CC1CCCC(C)N1c1nnc(NC(=O)Cn2c(=O)oc3ccccc32)s1 (centres undefined)	-16.9	10.8	i	62.4*	99.0	-30.6
COc1cc(-c2nnc(SCc3cc(=O)oc4cc(O)c(O)cc34)o2)cc(OC)c1OC	92.3*	-11.4	+	49.8	90.0	-121.5
CNC(=S)NNC(=O)c1sccc1OCc1cccc(C(F)(F)F)c1	-6.8	21.5	i	68.9*	96.0	-81.4
COc1ccc(Cn2c3nc4ccccc4nc3c3c(=O)n(Cc4ccco4)c(C)nc32)cc1	53.6*	x	+	38.9	x	x
C#CCSc1nnc(CSc2nc3ccccc3s2)n1-c1ccccc1	4.6	-11.5	i	75.7*	94.0	-123.0
COC(=O)CCCn1cc(CN2CC(N3CCN(C4CCN(C)CC4)CC3)CS2(=O)=O)nn1 (centres undefined)	x	x	x	x	96.0	x
CCCCCc1c2c(cc(O)c1C(=O)O)OC(=O)c1c(cc(OC)cc1C(=O)CCCC)O2	61.8	21.3	+	27.7	100.0	-6.2
NC(=O)c1c(NC(=O)C2CCCO2)sc2c1CCCCC2 (centres undefined)	12.2	-7.1	i	29.8	105.0	40.9*
O=C1NC(Cc2ccc(O)cc2)c2nc3ccc(F)cc3c(=O)n2-c2ncccc21 (centres undefined)	x	x	x	x	108.0	2.8
Cc1ccn(CC(=O)N/N=C/c2cc([N+](=O)[O-])ccc2O)n1	3.8	-168.7*	i	14.0	98.0	0.9
CCCCCC(=O)NNC(=S)NC(=O)c1ccc([N+](=O)[O-])cc1	62.0	-45.5	i	48.5	93.0	39.4*
Cc1ccccc1-n1c(=O)c(C#N)cc2c(=O)n3ccccc3nc21	17.8	19.1	i	16.9	95.0	-7.2
CC(C)(C)C(=O)NC(=S)Nc1cccc(C(=O)O)c1	1.8	37.2	i	39.5	99.0	18.4
CCOC(=O)c1c(NC(=O)CSc2nnnn2-c2ccc(OC)cc2)sc(C)c1C	0.9	25.1	i	87.4*	95.0	42.5*
CCCN(C)C1CN(Cc2cn(Cc3cccc(Cl)c3)nn2)S(=O)(=O)C1 (centres undefined)	x	x	x	x	91.0	x
CCCN1CCN(CCCNC(=O)C2CCN(c3nnc(-n4c(C)ccc4C)s3)CC2)CC1	-3.0	6.4	i	64.9*	100.0	7.6
FC(F)(F)c1ccccc1Cc1c(-c2ccc(Cl)cc2)nc2ccc(Br)cn12	x	x	x	x	102.0	-8.1
COc1ccc(-c2nnc(SCc3ccccc3F)o2)cc1	-4.0	-55.0	i	-7.4	105.0	-3.0
SMILES	eIF4H inh	AI-2 QS modul	PABP polyA inh	PHOSPHO1 block	ABCB6 inh 2	MLLE-PAM2 inh
Cc1cc(C)c2cc3c(ccn3C3OC[C@H](O)[C@H](O)[C@H]3O)cc2n1 (some centres undefined)	32.9*	19.8	+	-13.6	96.0	49.1*
CCOc1ccc2[nH]c(=O)c(CN(Cc3ccccc3)C(=O)N3CCCC3)cc2c1	-13.1	26.0	i	73.7*	98.0	11.0
C/C=C/c1cccc(-c2nc(C(=O)N3CCOCC3)cc3c2[C@H](CCO)N(C(=O)NC(C)C)C3)c1	x	x	x	x	97.0	x
NC(=S)NN=C1CSSC1	x	x	x	x	97.0	26.2
CCCCNC1=CC(=O)C(NCCCC)=CC1=O	x	x	x	x	100.0	-11.4
COC(=O)[C@]12CCCCC=C1N(Cc1ccccc1)C(=O)[C@H](CC(=O)NCCCCc1ccccc1)C2	x	x	x	x	95.0	x
O=c1/c(=C\c2cccn2-c2ccccc2)sc2nc3ccccc3n12	-8.0	x	i	23.4	97.0	-8.1
O=[N+]([O-])c1ccccc1S(=O)(=O)NCCSc1ccccc1	8.4	-0.9	i	29.0	97.0	-12.8
Cn1c2c(c(=O)n(C)c1=O)CN(Cc1ccccc1)CN2	x	x	x	x	97.0	-4.3
Cc1cc(-c2csc(N)n2)c(C)n1CCc1ccccc1	u	20.4	u	-3.7	101.0	19.2
O=C(COC(=O)c1cncc(Br)c1)NCc1ccco1	97.1*	24.8	+	3.9	107.0	6.8
C#CCSc1nc2sc3c(c2c(=O)n1C)CCC3	63.2*	7.0	+	-143.7	92.0	-8.1
O=C(COc1ccc(Cl)cc1Cl)NNC(=S)Nc1ccc(F)cc1	15.7	8.6	i	71.1*	104.0	28.8
O=C(Nc1cccnc1)C1CCCN(c2ncnc3c2nc2n3CCCCC2)C1 (centres undefined)	-18.4	-21.8	i	54.7	99.0	3.9
COc1ccccc1-c1ccc([C@@H]2C[C@H]3[C@H](CON3C)CN2C(=O)c2ccc(-c3ccccc3)cc2)cc1	x	x	x	x	102.0	9.3
CS(=O)(=O)c1ccc(C(=O)N2CCc3ccccc3C2)cc1	+	11.4	i	9.5	88.0	0.0
O=C1C(Cl)=C(N2CCC(C(=O)O)CC2)C(=O)c2ccccc21	13.0	21.3	i	32.8	92.0	55.2*
O=C(O)c1ccc(-n2cccc2/C=C2/SC(=O)N(CC(=O)N3CCCC3)C2=O)cc1	83.7*	20.5	+	22.8	100.0	6.1
S=c1[nH]nc(-c2cccc(Br)c2)o1	0.5	41.8	i	27.0	101.0	-67.9
COCCN1C[C@@H](CO)O[C@@H](n2cnc3c(N(C)C)ncnc32)C1	x	x	x	x	97.0	-1.6
CCCCCC(=O)Nc1nc(C)c(-c2csc(Nc3ccccc3OCC)n2)s1	-0.7	11.0	i	79.2*	105.0	-19.8
CCN(CC)CCNC(=O)c1cc(-c2ccco2)nc2ccccc12	31.1	31.4	i	28.3	98.0	18.1
CCCNC(=O)COC(=O)c1cc(-c2ccc(OC)cc2)nc2ccccc12	0.2	16.6	+	8.2	89.0	1.0
